Screening data as filed in PubChem.
CYP2C9 inh: blocks human cytochrome P450 2C9. P11712. CYP2C9 Supersomes, luciferin-H conversion, luminescence. inhibition, % at 5 µM. 96,000 compounds, 20% hits. AID 777;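 active means blocking of liver enzyme CYP2C9 beyond about 50% at 5 µM, limit read from the data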
PLAP act: activates human placental alkaline phosphatase | P05187 | purified PLAP enzyme, luminescent substrate read-out; stronger effect = higher value | activation fold at 20 µM | 96,000 compounds, 1.2% hits; in the data active means activation fold above about 2
Target sequence (P05187 whole entry, looked up): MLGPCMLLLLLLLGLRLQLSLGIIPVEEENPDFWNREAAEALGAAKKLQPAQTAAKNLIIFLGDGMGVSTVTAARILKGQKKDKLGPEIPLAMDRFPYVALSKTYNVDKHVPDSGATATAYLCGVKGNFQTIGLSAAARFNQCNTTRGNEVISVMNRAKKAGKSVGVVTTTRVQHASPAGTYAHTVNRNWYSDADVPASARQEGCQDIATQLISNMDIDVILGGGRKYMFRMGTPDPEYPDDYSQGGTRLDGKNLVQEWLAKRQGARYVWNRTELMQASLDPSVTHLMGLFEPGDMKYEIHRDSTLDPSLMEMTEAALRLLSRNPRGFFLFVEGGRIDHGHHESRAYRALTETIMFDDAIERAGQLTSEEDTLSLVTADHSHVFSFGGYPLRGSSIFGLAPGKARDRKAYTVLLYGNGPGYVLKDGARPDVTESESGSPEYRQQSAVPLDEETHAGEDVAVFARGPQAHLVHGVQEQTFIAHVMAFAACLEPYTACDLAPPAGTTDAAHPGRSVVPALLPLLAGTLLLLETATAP
CYP2C9 activ: CYP2C9 (human) activation. 96,000 compounds, 1.4% hits. activation factor at 5 µM. AID 1024. recombinant CYP2C9, luciferin-H conversion, luminescence; stronger effect = higher value; factor 1 = untreated enzyme, 0 = blocked. P11712;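 active means activation factor of 2 or more for CYP2C9 at a 5 µM dose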
CYP2C19 activ: cytochrome P450 2C19 (human) activation | activation factor at 5 µM | AID 1025 | 96,000 tested, under 10 active | recombinant CYP2C19, luciferin-H EGE luminescence; stronger effect = higher value; 0 = fully inhibited enzyme, 1 = untreated enzyme;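 active means activation factor of at least 2 at 5 µM in the primary screen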
CYP2C19 inh: human CYP2C19 inhibition; 96,000 compounds, 21% hits; AID 778; inhibition, % at 5 µM; CYP2C19 Supersomes, luciferin-H EGE luminescence, 30 min;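 active means CYP2C19 inhibition above a set limit at 5 µM in the primary screen, cut at about 50% in these data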
Of the large screens only hits and unclear results are named; the others gave an inactive call. In the library only some 31% were active in any assay of this set; here they are far more common.

Cc1nn(-c2ccccc2)c2c1P(=O)(O)/C(=C1\N(C)c3ccccc3C1(C)C)C=N2	none
COc1ccc(NC(=O)CSc2nnc(-c3ccccn3)n2-c2ccccc2)cc1OC	none
Cc1cccc(C)c1NC(=O)CSc1nnc(-c2ccco2)c(-c2ccco2)n1	none
CSC1=NCCN1C(=O)c1ccc2c(c1)OCO2	none
COC(=O)Cc1[nH]nc2c1C(C1C=CCCC1)C(C#N)=C(N)O2 (centres undefined)	CYP2C9 inh 60.2, PLAP act 2, CYP2C19 inh 70.2
CCOc1ccccc1C1C(C(=O)Nc2ccccc2OC)=C(C)Nc2nc(CCCO)nn21 (centres undefined)	none
C=CCNC(=O)C12CC3(C)CC(C)(CC(C)(C3)C1)C2	CYP2C19 inh 54
O=C(Cc1c[nH]c2ccccc12)N1CCc2ccccc21	CYP2C9 inh 77, CYP2C19 inh 92
O=S(=O)(c1ccc(F)cc1)N1CCN(c2ncnc3c2cnn3-c2ccccc2)CC1	none
CC(C)(C)NC(=O)Cn1c(=O)oc2cc(S(=O)(=O)N3CCc4ccccc43)ccc21	none
Cc1cc(NC(=O)CSc2nc(-c3cccs3)cc(C(F)(F)F)n2)no1	none
Cc1ccc2c(c1)C(c1ccccc1)N(C(=O)c1ccc(Br)o1)CC(=O)N2 (centres undefined)	CYP2C9 inh 74.2
O=C(O)CCC(=O)Nc1nc2nc(-c3ccccc3)cc(-c3ccccc3)n2n1	none
CCSCCOC(=O)C1=C(C)NC(=O)NC1c1cc(OC)ccc1OC (centres undefined)	none
CN(C)S(=O)(=O)Oc1cccc(C(=O)Nc2cccc(Cl)c2)c1	CYP2C9 inh 81.6, CYP2C19 inh 70.1
COc1cc2cc(CN(Cc3cccnc3)C(=O)NCc3ccccc3)c(=O)[nH]c2cc1OC	CYP2C19 inh 52
CCOC(=O)C(Cc1ccc(NC(=O)/C(=C/c2ccccc2)NC(=O)c2ccccc2)cc1)N1C(=O)c2ccccc2C1=O (centres undefined)	CYP2C9 inh 91, CYP2C19 inh 52
Cc1ccc(C(=O)Nc2nc(=O)n(C(=O)C3CC3)s2)cc1	CYP2C9 inh 78.6
COC(=O)c1ccccc1NC(=O)CSCC(=O)Nc1ccccc1	CYP2C19 inh 53.4
CN(c1ccc(C(=O)NCc2ccc3c(c2)OCO3)cc1)S(C)(=O)=O	none
O=[N+]([O-])c1cc([N+](=O)[O-])c(N2CCOCC2)cc1NCc1ccccc1	CYP2C9 inh 86
Cc1cccc(N(C2C=CS(=O)(=O)C2)S(=O)(=O)c2ccccc2)c1 (centres undefined)	none
O[C@@H]1C2CCCC1[C@]1(O)CCCCC1C2 (some centres undefined)	CYP2C9 inh 62
NC(=O)C1CCN(C(=O)CSc2nc3ccccc3s2)CC1	none
COc1ccccc1NC(=O)N(Cc1ccco1)Cc1cc2ccc(C)c(C)c2[nH]c1=O	CYP2C9 inh 64
Cn1c(SCC(=O)N2CCOCC2)nc2sc3c(c2c1=O)CCCC3	CYP2C9 inh 88, CYP2C19 inh 60
COCCNC(=O)Cc1cn(C)c2ccccc12	none
O=C(CSc1nc2ccccc2c(=O)n1CC1CCCO1)NCC1CCCO1 (centres undefined)	none
COc1ccc(C(=O)Nc2nccs2)cc1OC	none
O=C(CCCCCn1c(=S)[nH]c2cc3c(cc2c1=O)OCO3)N1CCN(C(=O)c2ccco2)CC1	CYP2C9 inh 64
CCCc1cc(C(=O)N(C2CCCCC2)C2CCCCC2)no1	CYP2C9 inh 81, CYP2C19 inh 64
Cc1cccc(NC(=O)C2CCCN(S(=O)(=O)c3c(C)nn(C)c3C)C2)n1 (centres undefined)	none
COc1ccc(OC)c(NS(=O)(=O)c2ccc3c(c2)CCC(=O)N3)c1	CYP2C19 inh 53.3
CS(=O)(=O)N1CCc2cc(-c3csc(NC(=O)Cc4cccs4)n3)ccc21	CYP2C9 inh 83, CYP2C19 inh 90
COc1cccc2cc(C(=O)NCc3ccco3)c(=Nc3ccc(C(=O)O)cc3)oc12	none
Cn1c(=O)c2cc(S(=O)(=O)N3CCN(c4cccc(C(F)(F)F)c4)CC3)ccc2n(C)c1=O	none
O=C(NCc1ccc2c(c1)OCO2)c1cccc(F)c1	CYP2C9 inh 66.3, CYP2C19 inh 99.4
Cc1ccc(-c2cn(S(=O)(=O)c3cccc4nsnc34)nc2N)cc1	CYP2C9 inh 69.0, CYP2C19 inh 88.9
CCc1ccc(C(=O)CC2(O)C(=O)N(CN3CCOCC3)c3ccccc32)cc1 (centres undefined)	none
CC(C)NC(=O)CSc1nnc2sc3ccccc3n12	none
Cc1cccc2cc(CN(Cc3ccc(F)cc3)Cc3nnnn3C3CCCC3)c(=O)[nH]c12	none
O=C1CS/C(=C\S(=O)(=O)c2ccc(Cl)cc2)N1	CYP2C9 inh 57.4
Cc1csc(NC(=O)C2CCN(S(=O)(=O)c3ccc4c(c3)oc(=O)n4C)CC2)n1	none
O=C(CSc1n[nH]c(-c2ccncc2)n1)c1ccccc1	CYP2C9 inh 96.4, CYP2C19 inh 89.8
CN1CC(=O)N(CCOc2ccccc2)C1=O	none
O=S(=O)(NC1CCc2ccccc21)c1ccc(S(=O)(=O)N2CCCC2)cc1 (centres undefined)	none
COc1cc(OC)cc(C(=O)Nc2ccc(-n3cnnn3)c(C)c2)c1	CYP2C9 inh 92.3, CYP2C19 inh 83.1
O=C(NCC(=O)N1CCCCC1)c1ccc(Cl)cc1Cl	none
O=C1c2ccccc2C(Nc2ccc(Cl)cc2)N1CCN1CCOCC1 (centres undefined)	CYP2C19 inh 75.2
COc1nc(OC)nc(N2CCC(NC(=O)C(Cc3ccc(C(C)C)cc3)NC(C)=O)CC2)n1 (centres undefined)	CYP2C9 inh 57
O=C(NCn1ccc(=O)[nH]c1=S)c1ccccc1	none
C=CCn1c(SCC(=O)Nc2ccccc2)nc2scc(-c3cccs3)c2c1=O	CYP2C9 inh 100, CYP2C19 inh 83
Cc1ccc(C(=O)Nc2nc3ccccc3c(=O)s2)cc1	none
O=C(NC1CCCCC1)C1CCCN(S(=O)(=O)c2cnc[nH]2)C1 (centres undefined)	CYP2C19 inh 60
Cc1sc2nc(SCC(=O)NCc3ccco3)n(-c3ccccc3)c(=O)c2c1C	none
CCCC(c1nnnn1C(C)(C)CC)N(CCCO)Cc1cc2cc(C)cc(C)c2[nH]c1=O (centres undefined)	CYP2C9 inh 52.8
CC1CCCC(NC(=O)COC(=O)COc2ccc(Cl)cc2)C1C (centres undefined)	none
Cc1ccc(NC(=O)NCCc2ccc(S(N)(=O)=O)cc2)cc1	none
CN(Cc1ccco1)C(=O)Cn1c(=O)oc2cc(S(=O)(=O)NCc3ccccc3)ccc21	CYP2C19 inh 98
C=CCSc1nnc(NC(=O)CSc2nc3ccccc3[nH]2)s1	CYP2C9 inh 87, CYP2C19 inh 62
CCc1ccc(N2CC(C(=O)Nc3cc(C)ccc3F)CC2=O)cc1 (centres undefined)	CYP2C9 inh 90.9, CYP2C19 inh 86.1
COC(=O)C1=C(C)OC(N)=C(C#N)C1c1cccnc1 (centres undefined)	none
CC(=O)Oc1ccc(C)cc1-n1nc2ccccc2n1	none
COCc1cc(C)nc2sc(C(=O)N3CCCCC3)c(N)c12	none
CCn1c(SCC(=O)Nc2ccc(C(=O)OC)cc2)nnc1-c1cccs1	CYP2C19 inh 51
